{"source": "PubChem BioAssay (NCATS)", "key": {"[1]": {"test": "qHTS for differential inhibitors of proliferation of Plasmodium falciparum line W2 (AID 1883);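 note: potency is the fitted concentration of half-maximal effect; parasites grown with compound for 72 h before lysis and staining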", "conditions": "Potency: Plasmodium falciparum W2 proliferation inhibition"}, "[2]": {"test": "qHTS for differential inhibitors of proliferation of Plasmodium falciparum line HB3 (AID 1886); note: potency is the fitted concentration of half-maximal effect", "conditions": "Potency: Plasmodium falciparum HB3 proliferation inhibition"}, "[3]": {"biological_target": "Ferritin light chain (Equus caballus) (UniProt P02791)", "sequence (P02791 2-175 limits assumed)": "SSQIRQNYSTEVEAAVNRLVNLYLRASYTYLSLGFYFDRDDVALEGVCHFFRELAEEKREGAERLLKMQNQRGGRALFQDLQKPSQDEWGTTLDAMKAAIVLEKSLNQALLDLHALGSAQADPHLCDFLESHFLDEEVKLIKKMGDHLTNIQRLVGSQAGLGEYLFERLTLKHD", "test": "qHTS Validation Assay for Identification of Novel General Anesthetics (AID 2323)", "in_short": "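10 uM horse-spleen apoferritin + 1-AMA (50% saturated, PBS); cpd pin-transferred, 10 min RT. Ex 380/Em 535 nm endpoint. Activity normalized between free 1-AMA and 1-AMA/apoferritin; 4-parameter Hill fit of concentration-response.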"}, "[4]": {"biological_target": "ATP-dependent DNA helicase Q1 (Homo sapiens) (UniProt P46063)", "sequence (P46063 whole entry, looked up)": "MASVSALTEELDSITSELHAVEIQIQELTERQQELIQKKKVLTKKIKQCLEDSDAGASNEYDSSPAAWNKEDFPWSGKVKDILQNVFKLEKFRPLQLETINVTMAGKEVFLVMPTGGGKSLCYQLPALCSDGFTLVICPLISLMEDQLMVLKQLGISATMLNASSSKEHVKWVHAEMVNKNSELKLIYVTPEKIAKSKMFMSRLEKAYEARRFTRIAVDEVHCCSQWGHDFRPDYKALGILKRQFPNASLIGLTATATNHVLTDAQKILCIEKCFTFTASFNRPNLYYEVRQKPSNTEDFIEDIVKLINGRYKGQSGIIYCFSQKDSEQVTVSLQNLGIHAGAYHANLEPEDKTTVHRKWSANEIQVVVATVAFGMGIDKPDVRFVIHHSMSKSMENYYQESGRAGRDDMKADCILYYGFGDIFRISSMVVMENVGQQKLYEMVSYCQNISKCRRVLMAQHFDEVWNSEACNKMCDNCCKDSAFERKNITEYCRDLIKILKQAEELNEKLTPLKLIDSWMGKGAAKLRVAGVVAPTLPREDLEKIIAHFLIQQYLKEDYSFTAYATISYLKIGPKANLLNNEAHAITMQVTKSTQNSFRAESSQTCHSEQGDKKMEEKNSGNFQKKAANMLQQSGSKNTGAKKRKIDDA", "test": "qHTS Validation Assay for Inhibitors of RecQ-Like Dna Helicase 1 (RECQ1) (AID 2353)", "in_short": "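RECQ1T1 50 nM; forked duplex (20 bp + 30-nt ss tails) 200 nM, ATP 2 mM final; pH 8.0, 2 mM MgCl2, 2.5 ug/ml poly(dI-dC); 15 min compound preincubation; discontinuous kinetic read over 2 h at RT.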"}, "[5]": {"test": "Quantitative high throughput screen for delayed death inhibitors of the malarial parasite plastid, 96 hour incubation (AID 488745); note: potency is the fitted concentration of half-maximal effect; nearly all actives have a fitted effect of over 70% in size", "in_short": "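Readout is firefly luciferase luminescence from an integrated reporter in P. falciparum; lower signal marks inhibited growth. Cultures at 2% hematocrit and 0.1% parasitemia were treated with compound across two generations (96 h, 37 C, 5% CO2).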"}, "[6]": {"biological_target": "M-phase phosphoprotein 8 (Homo sapiens) (UniProt Q99549)", "sequence (Q99549 whole entry, looked up)": "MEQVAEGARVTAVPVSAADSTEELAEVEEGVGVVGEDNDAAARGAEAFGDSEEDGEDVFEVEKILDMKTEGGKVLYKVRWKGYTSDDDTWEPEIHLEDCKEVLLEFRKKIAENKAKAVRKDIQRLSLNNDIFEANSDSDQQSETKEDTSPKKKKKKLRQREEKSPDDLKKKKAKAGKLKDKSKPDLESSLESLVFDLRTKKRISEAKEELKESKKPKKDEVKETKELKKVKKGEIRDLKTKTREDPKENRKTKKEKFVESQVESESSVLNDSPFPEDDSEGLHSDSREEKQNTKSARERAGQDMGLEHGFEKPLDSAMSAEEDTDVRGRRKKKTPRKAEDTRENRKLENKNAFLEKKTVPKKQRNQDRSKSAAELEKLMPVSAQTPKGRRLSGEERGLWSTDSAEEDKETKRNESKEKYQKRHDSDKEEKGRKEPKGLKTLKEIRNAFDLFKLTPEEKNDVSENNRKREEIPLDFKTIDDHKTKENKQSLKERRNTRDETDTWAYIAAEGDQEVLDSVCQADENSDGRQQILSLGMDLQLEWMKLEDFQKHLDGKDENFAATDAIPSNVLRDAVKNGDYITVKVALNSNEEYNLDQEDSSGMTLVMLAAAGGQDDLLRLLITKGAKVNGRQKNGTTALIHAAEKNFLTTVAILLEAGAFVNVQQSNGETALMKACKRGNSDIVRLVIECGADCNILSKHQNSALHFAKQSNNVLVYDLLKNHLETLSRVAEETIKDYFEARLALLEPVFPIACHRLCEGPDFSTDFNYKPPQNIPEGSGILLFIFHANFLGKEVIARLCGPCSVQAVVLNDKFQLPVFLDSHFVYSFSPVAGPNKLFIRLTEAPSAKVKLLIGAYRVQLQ", "test": "qHTS Validation Assay for Inhibitors for MPP8 Chromodomain Interactions with Methylated Histone Tails (AID 488949); note: top concentration of the series differs between compounds; nearly all actives have a fitted effect of over 55% in size", "in_short": "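AlphaScreen read-out: streptavidin donor and nickel chelate acceptor beads (final 10 ug/mL), 30 min in the dark at RT. Complex of 50 nM MPP8 and 50 nM b-H3(1-18)K9me3 peptide had been exposed to compounds for 30 min beforehand.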"}, "[7]": {"biological_target": "Transient receptor potential cation channel subfamily V member 1 (Homo sapiens) (UniProt Q8NER1)", "test": "HTS Assay for Compounds that Act as Enhancers of the Vanilloid Receptor 1 (AID 488979)", "in_short": "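TRPV1-expressing cells loaded with Fluo-8 calcium dye; compounds added and calcium influx read kinetically for 3 min (agonist phase), then capsaicin at EC20 added and read 2 min more for enhancement. Fluorescence ex 480/em 520 nm.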"}, "[8]": {"biological_target": "Thyrotropin receptor (Homo sapiens) (UniProt P16473)", "sequence (P16473 whole entry, looked up)": "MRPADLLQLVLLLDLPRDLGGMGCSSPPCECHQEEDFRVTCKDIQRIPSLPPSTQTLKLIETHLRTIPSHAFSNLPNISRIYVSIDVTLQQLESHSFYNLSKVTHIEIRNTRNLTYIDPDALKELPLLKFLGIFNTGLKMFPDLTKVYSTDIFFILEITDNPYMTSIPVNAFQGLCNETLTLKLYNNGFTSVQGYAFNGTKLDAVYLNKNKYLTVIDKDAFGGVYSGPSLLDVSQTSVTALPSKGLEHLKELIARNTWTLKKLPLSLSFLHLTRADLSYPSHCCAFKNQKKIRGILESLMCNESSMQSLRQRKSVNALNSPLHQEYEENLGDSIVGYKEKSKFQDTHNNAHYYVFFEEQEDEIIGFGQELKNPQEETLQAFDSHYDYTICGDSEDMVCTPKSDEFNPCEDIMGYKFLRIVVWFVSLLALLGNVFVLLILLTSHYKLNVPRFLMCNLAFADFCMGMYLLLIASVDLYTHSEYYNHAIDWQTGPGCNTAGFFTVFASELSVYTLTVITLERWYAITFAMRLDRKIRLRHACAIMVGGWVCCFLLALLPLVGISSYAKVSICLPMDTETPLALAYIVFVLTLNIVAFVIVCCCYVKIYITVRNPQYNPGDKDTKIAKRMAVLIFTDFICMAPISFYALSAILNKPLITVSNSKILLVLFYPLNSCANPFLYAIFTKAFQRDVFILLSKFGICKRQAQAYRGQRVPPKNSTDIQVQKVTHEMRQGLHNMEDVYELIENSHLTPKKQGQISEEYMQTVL", "test": "qHTS Assay for Antagonists of the Thyroid Stimulating Hormone Receptor (AID 488980)", "in_short": "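TSHR-HEK293 cells; 70 uM RO 20-1724 PDE inhibitor; compound + EC80 TSH (4 nM final); anti-cAMP cryptate antibody/cAMP-d2 in lysis buffer, 30 min RT; HTRF 665/620 nm read.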"}, "[9]": {"biological_target": "Thyrotropin-releasing hormone receptor (Homo sapiens) (UniProt P34981)", "sequence (P34981 whole entry, looked up)": "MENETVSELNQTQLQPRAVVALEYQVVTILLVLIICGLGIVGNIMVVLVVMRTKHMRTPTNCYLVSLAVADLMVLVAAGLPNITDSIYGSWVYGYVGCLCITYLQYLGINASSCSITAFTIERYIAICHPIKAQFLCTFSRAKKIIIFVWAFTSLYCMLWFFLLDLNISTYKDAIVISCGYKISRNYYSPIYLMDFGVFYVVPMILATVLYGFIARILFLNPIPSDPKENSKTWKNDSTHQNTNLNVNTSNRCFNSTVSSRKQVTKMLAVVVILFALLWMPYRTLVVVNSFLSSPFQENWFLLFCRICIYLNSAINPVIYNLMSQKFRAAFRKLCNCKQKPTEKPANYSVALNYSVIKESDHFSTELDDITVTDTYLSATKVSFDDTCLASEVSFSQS", "test": "qHTS for Small Molecule Agonists and Allosteric Enhancers of Human TRH Receptor: Validation Screen for Agonists (AID 493127;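 active = calcium activation more than 3 SD above the typical response in the agonist read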)", "conditions": "TRH receptor agonist cell assay; at 2 µM; stronger effect = higher value", "in_short": "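Compounds are added by online pintool to dye-loaded TRHR cells while fluorescence is recorded every second. A rise in calcium signal during the agonist read marks activation; a later 10 nM TRH addition (EC20) serves the separate enhancer mode.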"}, "[10]": {"biological_target": "Galactokinase (Homo sapiens) (UniProt P51570)", "sequence (P51570 whole entry, looked up)": "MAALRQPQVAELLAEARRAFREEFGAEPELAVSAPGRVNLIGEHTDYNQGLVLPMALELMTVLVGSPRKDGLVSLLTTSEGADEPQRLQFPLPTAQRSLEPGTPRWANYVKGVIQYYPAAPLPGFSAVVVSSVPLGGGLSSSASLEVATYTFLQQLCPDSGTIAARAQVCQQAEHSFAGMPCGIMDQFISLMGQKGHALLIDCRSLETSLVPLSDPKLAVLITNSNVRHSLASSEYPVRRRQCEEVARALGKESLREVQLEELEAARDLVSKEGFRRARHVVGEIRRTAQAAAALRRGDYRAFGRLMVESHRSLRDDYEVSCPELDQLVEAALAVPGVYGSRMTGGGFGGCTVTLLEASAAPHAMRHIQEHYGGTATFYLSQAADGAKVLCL", "test": "qHTS Validation Assay for Inhibitors of Human Galactokinase (GALK) (AID 493189)", "in_short": "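Luminescence from leftover ATP (Kinase-Glo Plus, 10 min) served as read-out after a 1 h room-temperature reaction of 5 nM GALK, 100 uM galactose and 35 uM ATP at pH8.0.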"}, "[11]": {"test": "Validation screen for small molecules that induce DNA re-replication in SW480 colon adenocarcinoma cells (AID 504364)", "in_short": "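Image-based qHTS: compounds were incubated with SW480 cells for 48 hr, nuclei stained with Hoechst, and per-nucleus fluorescence intensity scanned to flag cells with excess DNA content.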"}, "[12]": {"biological_target": "DNA dC->dU-editing enzyme APOBEC-3G (Homo sapiens) (UniProt Q9HC16)", "sequence (Q9HC16 whole entry, looked up)": "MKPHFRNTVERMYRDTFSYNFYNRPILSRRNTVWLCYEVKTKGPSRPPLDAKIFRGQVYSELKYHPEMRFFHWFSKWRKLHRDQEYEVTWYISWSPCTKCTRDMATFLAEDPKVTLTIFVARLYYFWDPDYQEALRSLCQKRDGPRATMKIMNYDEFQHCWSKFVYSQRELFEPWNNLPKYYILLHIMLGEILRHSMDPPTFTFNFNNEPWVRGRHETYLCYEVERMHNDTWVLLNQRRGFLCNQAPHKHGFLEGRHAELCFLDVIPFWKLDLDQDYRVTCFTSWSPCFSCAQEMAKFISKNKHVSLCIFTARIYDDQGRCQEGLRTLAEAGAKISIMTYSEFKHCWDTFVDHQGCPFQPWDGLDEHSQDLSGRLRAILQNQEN", "test": "qHTS for inhibitors of Vif-A3G interactions: Validation (AID 588379)", "in_short": "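Yellow fluorescence (Ex 488, Em 500-530) of Vif-coexpressing HeLa A3G-eYFP cells, scanned by Acumen cytometer, reports blocked A3G degradation. Cells plated at 700/well overnight at 37 deg C before compound addition, then a further overnight compound incubation at 37 deg C.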"}, "[13]": {"biological_target": "Voltage-gated inwardly rectifying potassium channel KCNH2 (Homo sapiens) (UniProt Q12809)", "sequence (Q12809 whole entry, looked up)": "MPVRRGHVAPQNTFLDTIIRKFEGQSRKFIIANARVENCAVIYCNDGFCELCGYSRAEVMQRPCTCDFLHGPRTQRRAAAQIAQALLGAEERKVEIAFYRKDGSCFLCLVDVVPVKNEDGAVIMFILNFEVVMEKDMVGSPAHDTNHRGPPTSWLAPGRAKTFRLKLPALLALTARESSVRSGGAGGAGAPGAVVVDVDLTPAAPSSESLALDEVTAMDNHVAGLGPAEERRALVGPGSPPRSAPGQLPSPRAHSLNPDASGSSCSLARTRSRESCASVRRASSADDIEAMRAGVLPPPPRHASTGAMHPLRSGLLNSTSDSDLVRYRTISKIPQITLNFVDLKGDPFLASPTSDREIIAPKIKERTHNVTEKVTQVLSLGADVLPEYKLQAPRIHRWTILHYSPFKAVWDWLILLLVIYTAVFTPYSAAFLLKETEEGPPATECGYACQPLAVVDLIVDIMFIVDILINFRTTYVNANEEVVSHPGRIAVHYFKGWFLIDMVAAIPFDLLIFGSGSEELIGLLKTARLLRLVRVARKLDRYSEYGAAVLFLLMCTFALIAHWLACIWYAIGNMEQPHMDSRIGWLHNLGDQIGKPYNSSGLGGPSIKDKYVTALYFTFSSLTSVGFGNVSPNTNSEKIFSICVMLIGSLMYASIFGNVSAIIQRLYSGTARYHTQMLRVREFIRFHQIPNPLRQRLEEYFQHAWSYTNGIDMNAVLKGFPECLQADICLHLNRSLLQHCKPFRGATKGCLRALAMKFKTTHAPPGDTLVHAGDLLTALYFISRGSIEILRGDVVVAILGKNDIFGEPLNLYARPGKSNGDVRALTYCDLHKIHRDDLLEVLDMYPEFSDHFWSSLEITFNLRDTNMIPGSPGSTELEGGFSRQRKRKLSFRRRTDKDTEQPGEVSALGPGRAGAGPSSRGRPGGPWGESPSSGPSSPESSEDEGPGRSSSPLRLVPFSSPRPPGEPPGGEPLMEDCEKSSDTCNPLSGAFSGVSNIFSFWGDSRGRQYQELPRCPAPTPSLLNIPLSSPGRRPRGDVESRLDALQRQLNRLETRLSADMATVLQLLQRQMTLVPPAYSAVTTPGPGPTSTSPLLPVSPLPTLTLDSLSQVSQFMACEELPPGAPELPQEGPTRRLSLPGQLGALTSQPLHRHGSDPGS", "test": "qHTS Assay for Small Molecule Inhibitors of the Human hERG Channel Activity (AID 588834);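 note: top concentration of the series differs between compounds; lower thallium flux fluorescence means stronger hERG block; nearly all actives have a fitted effect of over 50% in size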", "in_short": "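Thallium-flux (FluxOR) read-out on FDSS: fluorescence read 10 s before and 2 min after stimulation buffer. hERG-BacMam-transduced U2OS cells, compound exposure about 10 min. AC50 by standard Hill equation.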"}, "[14]": {"test": "qHTS profiling for inhibitors of Plasmodium falciparum (3D7) proliferation (AID 743322)", "conditions": "P. falciparum 3D7 proliferation; at 28.7 µM (top of the series)", "in_short": "(§1)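 Parasite DNA was quantified by SYBR Green I fluorescence (ex 485, em 535 nm) after overnight lysis in saponin/Triton buffer at room temperature. Cultures at 0.3% parasitemia and 2.5% hematocrit were first exposed to compound for 72 h at 37 C; signals were normalised to artemisinin (0.29 uM) and vehicle wells.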"}, "[15]": {"test": "qHTS profiling for inhibitors of Plasmodium falciparum (DD2) proliferation (AID 743323; call rule not given here)", "conditions": "lower = more inhibition; at 28.7 µM (top of the series)", "in_short": "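Parasite proliferation measured via DNA-dye fluorescence, as uninfected erythrocytes lack DNA. Cultures at 0.3% parasitemia and 2.5% hematocrit incubated 72 h with compound; signal scaled between vehicle and 0.29 uM artemisinin wells.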"}, "[16]": {"test": "qHTS profiling for inhibitors of Plasmodium falciparum (HB3) proliferation (AID 743324)", "conditions": "Plasmodium falciparum HB3 blood-stage proliferation; at 28.7 µM (top of the series)", "in_short": "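SYBR Green fluorescence (485 ex/535 em) of lysed cultures, incubated overnight at room temperature in the dark, quantifies parasite DNA. Infected erythrocytes at 0.3% parasitemia and 2.5% hematocrit were exposed 72 h; values normalized to DMSO and 0.29 uM artemisinin controls.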"}, "[17]": {"test": "qHTS profiling of the MIPE4 collection as inhibitors of Plasmodium falciparum (3D7) proliferation (AID 743344; call rule not given here)", "conditions": "P. falciparum 3D7 in erythrocytes, SYBR Green DNA fluorescence, 72 h; at 28.5 µM (top of the series)", "in_short": "as §1"}, "[18]": {"test": "qHTS profiling of the MIPE4 collection as inhibitors of Plasmodium falciparum (DD2) proliferation (AID 743345; call rule not given here)", "conditions": "P. falciparum Dd2 in erythrocytes, SYBR Green DNA, 72 h; at 28.5 µM (top of the series)", "in_short": "as §1"}, "[19]": {"test": "qHTS profiling of the MIPE4 collection as inhibitors of Plasmodium falciparum (DD2) proliferation (Rep 2) (AID 743346; call rule not given here)", "conditions": "P. falciparum Dd2 in erythrocytes, SYBR Green DNA, 72 h; at 28.5 µM (top of the series)", "in_short": "as §1"}, "[20]": {"test": "qHTS profiling of the MIPE4 collection as inhibitors of Plasmodium falciparum (HB3) proliferation (AID 743347; call rule not given here)", "conditions": "P. falciparum HB3 in erythrocytes, SYBR Green DNA, 72 h; at 28.5 µM (top of the series)", "in_short": "as §1"}, "[21]": {"test_system": "Zika virus NS2B-NS3 protease", "test": "Primary screen GU AMC qHTS for Zika virus inhibitors (AID 1347154)", "in_short": "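Unlinked Zika NS2B hydrophilic domain/NS3 protease domain noncovalent complex (25 nM final) in 10 mM Tris-HCl pH 8.0, 0.01% Tween 20, with AMC peptide substrate. Fluorescence (ex 340, em 450 nm) change over 15 min, room temperature; percent inhibition fitted to 4-parameter Hill equation.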"}, "[22]": {"test": "Primary qHTS for small molecule stabilizers of the endoplasmic reticulum resident proteome: Secreted ER Calcium Modulated Protein (SERCaMP) assay (AID 1508630)", "in_short": "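The SH-SY5Y reporter protocol was run at 3 concentrations up to 38.3 uM (primary) or 11 concentrations (follow-up): 16 h compound, 100 nM thapsigargin for 4 h, then extracellular luciferase luminescence.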"}}, "note": "Results filed as inconclusive are left out. Entries that show only a call come without a potency. Active and inactive are the calls of the source. Unless noted, calls come from the whole dose curve; as a rule, active = well fitted curve in the direction sought with a large enough effect; inconclusive = small, poorly fitted or top-dose-only effect, or another doubt; inactive = no such curve, though single readings can be large; an effect the other way counts as inactive or inconclusive."}
{"smiles": "COc1cc2c(cc1C(F)(F)F)N(C(=O)Nc1cc(F)cc(-c3cccnc3)c1)CC2", "values": [{"measurement": "Potency", "setting": "[1]", "value": "2240 nM (active)"}, {"measurement": "Potency", "setting": "[2]", "value": "1260 nM (active)"}, {"measurement": "outcome", "setting": "[3]", "value": "inactive"}, {"measurement": "Potency", "setting": "[4]", "value": "inactive"}, {"measurement": "Potency", "setting": "[5]", "value": "1850 nM (active)"}, {"measurement": "Potency", "setting": "[6]", "value": "inactive"}, {"measurement": "outcome", "setting": "[7]", "value": "inactive"}, {"measurement": "outcome", "setting": "[8]", "value": "inactive"}, {"measurement": "activation", "setting": "[9]", "value": "5.25% (inactive)"}, {"measurement": "outcome", "setting": "[10]", "value": "inactive"}, {"measurement": "outcome", "setting": "[11]", "value": "inactive"}, {"measurement": "Potency", "setting": "[12]", "value": "inactive"}, {"measurement": "Potency", "setting": "[13]", "value": "inactive"}, {"measurement": "remaining parasite growth % (stronger effect = lower value)", "setting": "[14]", "value": -1.39, "unit": "%"}, {"measurement": "activity, percent of control", "setting": "[15]", "value": 5.68, "unit": "%"}, {"measurement": "remaining proliferation (% of control), lower = more inhibition", "setting": "[16]", "value": -0.36, "unit": "%"}, {"measurement": "parasite growth, % of DMSO control", "setting": "[17]", "value": 6.27, "unit": "%"}, {"measurement": "parasite growth remaining, % of DMSO control (lower = more inhibition)", "setting": "[18]", "value": 15.3, "unit": "%"}, {"measurement": "parasite growth, % of control (lower = inhibition)", "setting": "[19]", "value": 34.1, "unit": "%"}, {"measurement": "growth, % of control", "setting": "[20]", "value": 3.34, "unit": "%"}, {"measurement": "Potency", "setting": "[21]", "value": "inactive"}, {"measurement": "Potency", "setting": "[22]", "value": "inactive"}]}
